Results as given in paper PMC5540273 (PLoS ONE, 2017).

How the values were obtained:
Details in all cases: concentration: 1 μM, replicates: in singlicate; n = 1
[1] = tested on: AXL
[2] = tested on: T1, BIKE
T1 construct: gene BMP2K

[3] = tested on: BLK
[4] = tested on: BMPR1A
[5] = tested on: BMPR1B
[6] = tested on: BMPR2
[7] = tested on: BMX
[8] = tested on: BRAF
[9] = tested on: T2, BRK
T2 construct: gene PTK6

[10] = tested on: BRSK1
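Further: KINOMEscan kinase panel screen.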

| SMILES | %Inh [1] | %Inh [2] | %Inh [3] | %Inh [4] | %Inh [5] | %Inh [6] | %Inh [7] | %Inh [8] | %Inh [9] | %Inh [10] |
| --- | --- | --- | --- | --- | --- | --- | --- | --- | --- | --- |
| CCC(=O)c1c(-c2ccccc2)c2cc(Cl)ccc2c(=O)n1Cc1cc(C(=O)NC2CC2)n(C)n1 | 0% | 0% | 0% | 0% | 0% | 9% | 4% | 62% | 0% | 0% |
| Nc1ncnc2c1ncn2-c1ccc(Cl)cc1 [AH2635] | 0% | 28% | 24% | 0% | 0% | 2% | 20% | 0% | 0% | 0% |
| O=c1cc(N2CCOCC2)nc2n(Cc3ccc(F)c(Cl)c3)ccn12 [GSK2297099] | 0% | 0% | 13% | 0% | 0% | 0% | 5% | 8% | 0% | 0% |
| FC(F)(F)c1ccc(-c2ncn(CCCN3CCOCC3)c2-c2ccncc2)cc1 [SB-217780] | 40% | 13% | 4% | 7% | 0% | 39% | 1% | 0% | 4% | 13% |
| CCC(=O)c1c(-c2ccccc2)c2cc(Cl)ccc2c(=O)n1Cc1ccc(C(=O)O)cc1 | 0% | 0% | 0% | 0% | 0% | 4% | 0% | 48% | 0% | 0% |
| COC(=O)c1c(-c2ccccc2)c2cc(Br)ccc2c(=O)n1Cc1ccc(NC(=O)CCC(=O)O)cc1 | 0% | 0% | 4% | 0% | 6% | 7% | 2% | 42% | 0% | 0% |
| O=C(Nc1n[nH]c2nc(-c3ccccc3)c(Br)cc12)C1CC1 [SB-708998] | 0% | 28% | 8% | 16% | 0% | 0% | 7% | 31% | 0% | 60% |
| Nc1nc(N)c2nc(-c3ccccc3)[nH]c2n1 [SKF-12778] | 19% | 3% | 0% | 0% | 0% | 7% | 0% | 1% | 16% | 0% |
| COc1cccc(-n2cnc3c(N)ncnc32)c1 [SKF-97416] | 0% | 0% | 0% | 17% | 24% | 57% | 0% | 18% | 0% | 16% |
| COc1ccc(CNC(=O)NC2CCN(c3ccnc(Nc4ccc(F)cc4)n3)C2)cc1 (centres unmarked) [GSK1379706] | 10% | 0% | 3% | 6% | 0% | 22% | 26% | 3% | 21% | 0% |
| OCCCNc1nccc(-c2c(-c3cccc(C(F)(F)F)c3)nn3cc(C(F)(F)F)ccc23)n1 [GW630813] | 0% | 0% | 33% | 0% | 0% | 0% | 13% | 0% | 0% | 0% |
| Cc1ccc(-c2ccc3c(ccc4sc5c(c43)NC[C@@H](C)N=C5N(C)C)n2)cn1 | 0% | 0% | 0% | 0% | 0% | 0% | 0% | 0% | 0% | 0% |
| COc1ccc(Nc2nccc(N3CCC(NS(=O)(=O)c4ccc(NC(C)=O)cc4)C3)n2)cc1 (centres unmarked) [GSK1379729] | 23% | 18% | 26% | 21% | 3% | 0% | 12% | 16% | 18% | 2% |
| CCn1c(-c2ccoc2)nc2cnccc21 [SB-733887] | 5% | 6% | 0% | 0% | 10% | 20% | 0% | 1% | 0% | 0% |
| Cc1nn2c(=O)cc(N3CCOCC3)nc2n1Cc1cccc(Cl)c1Cl [GSK2342769] | 4% | 2% | 18% | 0% | 0% | 4% | 12% | 7% | 1% | 0% |
| CN1C(=O)C(Nc2cc(Cl)c(O)c(Cl)c2)=C(c2ccc(Cl)cc2)C1=O [SB-404321] | 27% | 0% | 0% | 0% | 0% | 1% | 13% | 0% | 0% | 0% |
| Cc1c(Cn2c(C)nn3c(=O)cc(N4CCO[C@H](C)C4)nc23)cccc1C(F)(F)F [GSK2373690] | 0% | 31% | 10% | 15% | 0% | 0% | 21% | 0% | 32% | 7% |
